The source of these data is PubChem BioAssay AID1530 (NMMLSC, 2009).

In all, about 290,000 compounds went through this assay and about 1,000 (0.34%) were called active. Shown is part of a subset that was picked to be rich in actives. Unmarked numbers belong to inactive results. Cut-off read from the data, not from the text of the source: active = percent response above about 24% (passing the limit was not always enough); inactive = the rest.

For this test, the system named is MEKK2 (MAP3K2) mutant PB1 domain binding to MEK5, human. As to the kind of experiment: MEK5 binding signal on mutant MEKK2 PB1, primary screen, biochemical, multiplex bead flow cytometry, Alexa488-MEK5 (AID 1530). The conditions noted are these: at 10 µM, active compounds read high.
`Cc1cc2oc(=O)cc(CN3CCN(S(=O)(=O)c4cccs4)CC3)c2cc1C(C)C`: the percent response is 0%.

On to `CC(C)CC(=O)N1CCN(Cc2cccc(Cl)c2)CC1`, for which the percent response was 9%.

Consider `OC(CNCC1CCCO1)Cn1c2ccc(Br)cc2c2cc(Br)ccc21` (stereo not given), for which the percent response was 40% (active).

For the compound `Cc1noc(C)c1C(=O)NCCc1ccc(S(N)(=O)=O)cc1`, the percent response was 2%.

Turning to `CC(NS(=O)(=O)c1ccc(Br)cc1)C(=O)NCC1CCCO1` (stereo not given), the percent response is 4%.

For `CCn1cc(CN2CCC(C(=O)Nc3cccc(-c4cccc(Cl)c4)c3)CC2)c(C)n1`, the percent response was 35% (active).

Consider `C#CCOCCOCCOCCNc1nc(N2CCN(C(=O)[C@H](CCC(=O)O)n3cc(C(N)CO)nn3)CC2)nc(N2CCN(C(=O)[C@H](CCCCN)n3cc(C(N)CC(C)C)nn3)CC2)n1` (stereo not given in full), for which the percent response was 2%.

On to `CC(C)CC(=O)c1c[nH]c(C(=O)NCc2ccccc2)c1`, for which the percent response was 10%.

In the case of `O=C(NC1CCCC1)C1CC(=O)N(c2ccc(F)cc2)C1` (stereo not given), the percent response was 0%.

Consider `CC(C)OCCCNC(=O)C1CC(=O)N(C2CCCCCCC2)C1` (stereo not given), for which the percent response was 10%.

For the compound `Cc1ccc(NC(=S)N(CCCN2CCC(C)CC2)Cc2ccco2)cc1`, the percent response was -2%.

`Cc1cccn2c(=O)c(/C=C3\SC(=S)N(CC(C)C)C3=O)c(NCCCOC(C)C)nc12`: the percent response is 97% (active).

`O=C(CCc1nnc2ccc(NCc3ccccc3Cl)nn12)NCC1CCN(C2CCCC2)C1` (stereo not given): the percent response was 26% (active).

Turning to `CN(C)CC(O)COc1ccc(C(C)(C)c2ccc(OCC(O)CN(C)C)cc2)cc1` (stereo not given), the percent response was 33% (active).

As to `O=[N+]([O-])c1ccc2nc(-c3ccccn3)[nH]c2c1`, the percent response is -17%.

For `COc1ccc(C)cc1N(C(=O)Cn1nnc(-c2ccc(C)o2)n1)C(C(=O)NC1CCCC1)c1ccncc1` (stereo not given), the percent response is -2%.

`CC1CCN(C(=O)CCc2nnc3ccc(NCc4ccco4)nn23)CC1`: the percent response was 0%.

In the case of `O=C(NCCN1CCOCC1)c1ccc(/C=C2\Sc3ccccc3N(Cc3ccc(F)cc3)C2=O)cc1`, the percent response is 19%.

Regarding `Cc1ccc(NC(=S)N(CCCN2CCCC2)Cc2cccn2Cc2ccc(Cl)cc2)cc1`, the percent response was 57% (active).

Regarding `CCC(C)[C@H]1COCCS(=O)(=O)N1Cc1ccc(C)cc1` (stereo not given in full), the percent response was -5%.

Regarding `COc1ccccc1CCNC(=O)CSc1nnc2ccc(-c3cccnc3)nn12`, the percent response is 6%.

Turning to `O=c1c2c3c(sc2n(CCN2CCCC2)c(=O)n1Cc1ccccc1)CCCCC3`, the percent response is 1%.

As for `CC(=O)c1cccc(OCc2cc(C(=O)NC(C)Cc3cccnc3)no2)c1` (stereo not given), the percent response is 10%.

As for `CC(=O)c1cnc(-c2ccccc2)s1`, the percent response was -8%.

Consider `COc1ccc(-c2nnc(NC(=O)CS(=O)(=O)c3ccc(Cl)cc3)o2)c(OC)c1`, for which the percent response was 2%.

As for `c1ccc2c(CSCc3nc4ccccc4[nH]3)cccc2c1`, the percent response is 1%.

With `CCCN1CCN(C(=O)CCCNC(=O)c2ccc(Cl)cc2)CC1`, the percent response was -2%.

Take `CCN(CC(=O)NCc1ccco1)S(=O)(=O)c1ccc(F)cc1`: the percent response is 1%.

With `Cc1cccc(NC(=O)c2cccc(C(F)(F)F)c2)c1`, the percent response is -2%.

For the compound `CCOc1ccc(N/C=C/C(=O)c2ccccc2)cc1`, the percent response was 7%.

Turning to `N=C(N)SCc1cccc2ccccc12`, the percent response was 91% (active).

On to `CN(C)CCCN(C(=O)c1ccc(S(=O)(=O)N2CCCCCC2)cc1)c1nc2ccc(Br)cc2s1`, for which the percent response is 61% (active).

In the case of `Cc1cc(=O)[nH]c(SCc2cc(Cl)ccc2OC(F)F)n1`, the percent response was 1%.

Consider `COc1cccc2sc(N(CCCN(C)C)C(=O)CCS(=O)(=O)c3ccccc3)nc12`, for which the percent response was 6%.

For the compound `O=C(CCCN1C(=O)/C(=C\c2ccco2)SC1=S)Nc1cccc2ccccc12`, the percent response was -3%.

With `CCOc1ccc(S(=O)(=O)NCCCn2ccnc2)cc1NC(C)=O`, the percent response is 25% (active).

Consider `O=S(=O)(Oc1ccccc1C(=S)N1CCOCC1)c1ccc(Cl)cc1`, for which the percent response is 7%.

Regarding `Cc1c(CCO)sc[n+]1CC(=O)OC12CC3CC(CC(C3)C1)C2`, the percent response was 0%.

In the case of `O=C(Nc1ccc(Cl)cn1)c1ccc2c(c1)OCCO2`, the percent response was -5%.

With `CCn1c(CNC(=O)c2cc(OC)c(OC)c(OC)c2)cc2cc(C)ccc21`, the percent response is -6%.

`CN1CCN(c2nc(Nc3ccc(O)cc3)nc3ccccc23)CC1`: the percent response is 2%.

For the compound `COc1cccc2sc(N(CCCN(C)C)C(=O)C(c3ccccc3)c3ccccc3)nc12`, the percent response was 22%.

`Nc1nc(-c2sc3nc4c(cc3c2N)CCCC4)nc(N2CCOCC2)n1`: the percent response was -8%.

`O=C(CCc1nnc2ccc(NCCCN3CCCC3=O)nn12)NCc1ccccc1Cl`: the percent response is 6%.

`O=S(=O)(c1ccc(Cl)s1)N1CCC2(CC1)OCCO2`: the percent response is -1%.

For the compound `CC1=C(C)CC(C(=O)NNC(=O)c2ccccc2O)C(C(=O)O)C1` (stereo not given), the percent response is 16%.

As for `CCC(=O)c1ccc(OCC(=O)Nc2ccc3nc(C)sc3c2)cc1`, the percent response is -22%.

`COc1cc(NC(=O)CSc2nnc3ccc(-c4ccncc4)nn23)cc(OC)c1`: the percent response was 0%.

For the compound `CCOc1ccc2nc(N(CCCN(C)C)C(=O)c3ccc(C(=O)c4ccccc4)cc3)sc2c1`, the percent response was 19%.

Turning to `Cc1[nH]n(C(N)=S)c(=O)c1N=Nc1ccc(Cl)cc1Cl`, the percent response is 2%.
